Growth data for 13 compounds are collected here from PubChem BioAssay (NCI).

About 83,000 compounds went through this panel and 20% of them were active in at least one assay; those are over-represented in the sample as a whole.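 Results are percent growth after 48 hours of single-concentration exposure. 100 means growth as in untreated cells, lower positive values show inhibition; negative values down to -100 show cell death.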 Unmarked numbers belong to inactive results. Activity calls are given as the source filed them. Rule for the calls: active = growth percent below 10; inactive = the rest.

Among the test systems are RPMI-8226 leukemia; OVCAR-8 ovarian; OVCAR-5 ovarian; OVCAR-4 ovarian; SK-OV-3 ovarian; IGROV1 ovarian; OVCAR-3 ovarian; HS 578T breast; NCI/ADR-RES ovarian; T-47D breast.
What all share (experiment): NCI-60 one-dose screen, 48 h (100 = growth as untreated, 0 = no growth, -100 = all killed)
Conditions in all cases: 10 µM unless noted

For the compound `COC(=O)c1ccc2c(c1)NC(=O)[C@@H]1CCCN21`, the growth was 96.6% with RPMI-8226 leukemia; 97.5% in the assay on OVCAR-8 ovarian; 112% with OVCAR-5 ovarian; 88.4% in the assay with OVCAR-4 ovarian; 95.2% in the assay on SK-OV-3 ovarian; 101% with IGROV1 ovarian. The growth in the assay on OVCAR-3 ovarian is 102%; in the assay on HS 578T breast it was 105%; in the assay on NCI/ADR-RES ovarian it was 100%; with T-47D breast it was 86.3%.

As for `CCCn1c2cc(OCc3cn(-c4ccc(Cl)cc4)nn3)ccc2c2ccnc(C)c21`, the growth with RPMI-8226 leukemia was 23.3%; in the assay on OVCAR-8 ovarian, 49.9%; in the assay with OVCAR-5 ovarian, 78%; in the assay with OVCAR-4 ovarian, 55.5%; in the assay on SK-OV-3 ovarian, 73.9%; with IGROV1 ovarian, 74%. For the same compound, the growth in the assay with OVCAR-3 ovarian is 59.3%; with HS 578T breast it was 75%; in the assay on NCI/ADR-RES ovarian it was 66.3%; in the assay on T-47D breast it was 52.2%.

In the case of `COc1cc(NCC(=O)Nc2cc(Nc3cccc(C(F)(F)F)c3)ncn2)c(Cl)c(OC)c1Cl`, the growth was 83.5% with RPMI-8226 leukemia; 94.1% with OVCAR-8 ovarian; 98.2% in the assay with OVCAR-5 ovarian; 99.2% in the assay on OVCAR-4 ovarian; 93.6% with SK-OV-3 ovarian; 95.3% with IGROV1 ovarian. The growth in the assay with OVCAR-3 ovarian is 95.5%; with HS 578T breast it was 82.2%; in the assay on NCI/ADR-RES ovarian, 96.3%; in the assay on T-47D breast it was 81.2%.

Turning to `COC1=CC=CC2(OC)C3(O)CCCc4cccc(c43)N3C(=O)COC132` (stereo not given), the growth with RPMI-8226 leukemia was 92.4%; with OVCAR-8 ovarian, 99.2%; with OVCAR-5 ovarian it was 104%; in the assay with OVCAR-4 ovarian, 96.6%; in the assay on SK-OV-3 ovarian it was 107%; with IGROV1 ovarian, 94.7%. For the same compound, the growth with OVCAR-3 ovarian is 109%; with HS 578T breast, 93.7%; in the assay on NCI/ADR-RES ovarian, 101%; in the assay on T-47D breast, 97.7%.

For the compound `COc1cc([C@H](C)c2ccc3ccccc3c2)cc(OC)c1OC`, the growth in the assay with RPMI-8226 leukemia is 15.9%; in the assay with OVCAR-8 ovarian, 23.2%; in the assay on OVCAR-5 ovarian, 62.1%; in the assay on OVCAR-4 ovarian it was 40.6%; in the assay on SK-OV-3 ovarian it was 31%; with IGROV1 ovarian, 36%. Besides, the growth was -19.7% (active) in the assay on OVCAR-3 ovarian, 30.2% in the assay on HS 578T breast, 17.9% with NCI/ADR-RES ovarian and 42.2% in the assay on T-47D breast.

For the compound `CCN(CC)CC#CCOC(=O)[C@]1(C)CCC[C@]2(C)[C@H]3C[C@H]4C(C(C)C)=C[C@]3(CC[C@H]21)[C@@H]1C(=O)CCC(=O)[C@@H]14`, the growth was 17.5% in the assay with RPMI-8226 leukemia; 39.6% with OVCAR-8 ovarian; 62.4% in the assay with OVCAR-5 ovarian; 36.4% with OVCAR-4 ovarian; 77.8% in the assay on SK-OV-3 ovarian; 64.2% with IGROV1 ovarian. Moreover, the growth in the assay on OVCAR-3 ovarian is 58.5%; with HS 578T breast, 69.3%; in the assay on NCI/ADR-RES ovarian it was 45.7%; with T-47D breast, 35.5%.

In the case of `CCCCCCN1C(=O)CN=C1Nc1ccc2cc3ccc(NC4=NCC(=O)N4CCCCCC)cc3nc2c1`, the growth with RPMI-8226 leukemia was -22.6% (active); in the assay with OVCAR-8 ovarian, 73.9%; in the assay with OVCAR-5 ovarian, 75%; in the assay on OVCAR-4 ovarian it was 55.6%; in the assay with SK-OV-3 ovarian, 103%; with IGROV1 ovarian it was 53.7%. The growth is -35.9% (active) in the assay on OVCAR-3 ovarian, 56.6% in the assay on HS 578T breast, 81.3% with NCI/ADR-RES ovarian and 32.9% in the assay with T-47D breast.

For `C=C(C)[C@@H]1CC[C@]2(C(=O)NCCCO)CC[C@]3(C)[C@H](CC[C@@H]4[C@@]5(C)CCCNC(C)(C)[C@@H]5CC[C@]43C)[C@@H]12`, the growth is 29% with RPMI-8226 leukemia; 87.4% with OVCAR-8 ovarian; 88% in the assay with OVCAR-5 ovarian; 69.3% in the assay with OVCAR-4 ovarian; 85.5% in the assay with SK-OV-3 ovarian; 75.9% in the assay on IGROV1 ovarian. The growth was 79.2% in the assay with OVCAR-3 ovarian, 61.9% in the assay with HS 578T breast, 82.7% in the assay with NCI/ADR-RES ovarian and 43.8% in the assay on T-47D breast.

In the case of `Cc1c(Cl)cccc1NC(=O)c1sc2nc3c(cc2c1N)CCCCC3`, the growth was 22.2% with RPMI-8226 leukemia; 31.5% in the assay with OVCAR-8 ovarian; 58.3% in the assay on OVCAR-5 ovarian; 59.2% in the assay on OVCAR-4 ovarian; 47.8% in the assay on SK-OV-3 ovarian; 54.9% in the assay on IGROV1 ovarian. The growth in the assay with OVCAR-3 ovarian was -3.42% (active); in the assay on HS 578T breast it was 38%; in the assay with NCI/ADR-RES ovarian it was 19.7%; in the assay on T-47D breast, 44%.

Take `CN(C)c1ccc(-c2ccc3[nH]c(=O)nc(-c4ccc(F)cc4)c3c2)cn1`: the growth in the assay with RPMI-8226 leukemia was 46.9%; in the assay with OVCAR-8 ovarian, 43.5%; in the assay with OVCAR-5 ovarian, 79.9%; in the assay on OVCAR-4 ovarian it was 66.5%; in the assay on SK-OV-3 ovarian it was 36.2%; with IGROV1 ovarian it was 53.8%. Moreover, the growth is 6.67% (active) in the assay with OVCAR-3 ovarian, 28.5% in the assay with HS 578T breast, 51.7% in the assay with NCI/ADR-RES ovarian and 36.6% in the assay on T-47D breast.

For `O=[N+]([O-])c1cccc(CN(Cc2cccc([N+](=O)[O-])c2O)c2ccccc2)c1O`, the growth with RPMI-8226 leukemia is 59.8%; in the assay on OVCAR-8 ovarian it was 83.2%; in the assay on OVCAR-5 ovarian it was 76.5%; in the assay with OVCAR-4 ovarian it was 68%; with SK-OV-3 ovarian, 86.4%; in the assay with IGROV1 ovarian it was 60.4%. Moreover, the growth was 88.9% with OVCAR-3 ovarian, 94.6% in the assay with HS 578T breast, 76% in the assay on NCI/ADR-RES ovarian and 70.8% with T-47D breast.

With `O=C(N/N=C/C[C@@H]1[C@@H](/C=C/[C@@H](O)COc2cccc(Cl)c2)[C@H](O)C[C@@H]1O)c1ccncc1`, the growth was 94.5% with RPMI-8226 leukemia; 79.9% in the assay on OVCAR-8 ovarian; 97.4% with OVCAR-5 ovarian; 104% with OVCAR-4 ovarian; 77% in the assay with SK-OV-3 ovarian; 109% in the assay with IGROV1 ovarian. The growth with OVCAR-3 ovarian is 105%; with HS 578T breast it was 92.5%; in the assay with NCI/ADR-RES ovarian, 102%; in the assay on T-47D breast, 90.8%.

In the case of `OCCNc1nc(NCCO)nc(Nc2ccc(C3=NN(c4cc(Cl)cc(Cl)c4)C(c4ccccc4)C3)cc2)n1` (stereo not given), the growth was 30.9% in the assay with RPMI-8226 leukemia; 48.9% in the assay with OVCAR-8 ovarian; 85.8% in the assay on OVCAR-5 ovarian; 57.7% with OVCAR-4 ovarian; 94.5% with SK-OV-3 ovarian; 57.5% in the assay on IGROV1 ovarian. The growth in the assay on OVCAR-3 ovarian was 26.2%; in the assay on HS 578T breast, 62.9%; in the assay with NCI/ADR-RES ovarian, 57.2%; with T-47D breast, 63.6%.
